Results reported in PubChem BioAssay.
“And” between values parts separate entries of the source, which are not always exact repeats. Equal values may be shown once.

Experiment: viability loss with induced miR-34 in A549 – imaging, A549 dox-inducible miR-34, nuclei and caspase counts, primary screen (AID 1347080); also: test concentration not given here
Details: A549 miR-34 inducible, Hoechst nuclei count, 48 h; measured here: total cells with miR-34 induction; stronger effect = lower value

For `CN(C)CCCSc1ccccc1NC(=O)/C=C/c1ccccc1`, which cell count is on record?
Its cell count is 7810 and 9010.

For `CC(C)(O)c1ccccc1CC[C@@H](SCC1(CC(=O)O)CC1)c1cccc(/C=C/c2ccc3ccc(Cl)cc3n2)c1`, which cell count is on record?
The cell count was 9780.

For `CN1CCN(C2=Nc3cc(F)ccc3Cc3ccccc32)CC1`, which cell count is on record?
The cell count was 5980 and 8510.

For `CC(=O)Nc1ccc(OCC(O)CNC(C)C)cc1` (stereo not given), which cell count is on record?
Its cell count is 8450 and 10300.

Which cell count does the source give for `O=C(O)P(=O)(O)O` here?
Its cell count is 8080 and 11700.

For `CC(Oc1c(Cl)cccc1Cl)C1=NCCN1` (stereo not given), which cell count is on record?
The cell count was 9080 and 9420 and 9240.

For `CCCCNc1c(C(=O)OCC)c(C)nc2c1cnn2CC`, which cell count is on record?
Its cell count is 9150 and 8740 and 7780.

With `COc1cc(N)c(Cl)cc1C(=O)NC1CCN(Cc2ccccc2)CC1` as the molecule, how does the cell count read?
Its cell count is 7810.

For `C[C@]12CCC(=O)C=C1C=C[C@@H]1[C@@H]2CC[C@@]2(C)[C@H]1CC[C@@]21CCC(=O)O1`, which cell count is on record?
The cell count was 8530.

Which cell count does the source give for `C/C=C/c1ccc(OC)cc1` here?
The cell count was 10200 and 9980.

For `CCOC(=O)OC(C)OC1=C(C(=O)Nc2ccccn2)N(C)S(=O)(=O)c2ccccc21` (stereo not given), which cell count is on record?
The cell count was 9250 and 8630 and 9370.

For `COc1ccc(C(=O)NCc2ccc(OCCN(C)C)cc2)cc1OC`, which cell count is on record?
Its cell count is 8010 and 10500 and 9070.

Which cell count does the source give for `C[C@H]1COc2c(C3(N)CC3)c(F)cc3c(=O)c(C(=O)O)cn1c23` here?
The cell count was 8060 and 10100.

Which cell count does the source give for `CC(=O)Nc1ccc(CC(=O)O)cc1` here?
Its cell count is 9700.

With `O=C(O)CCC(=O)c1ccc(-c2ccccc2)cc1` as the molecule, how does the cell count read?
Its cell count is 8550 and 11300 and 9420.

With `CCN1CC(CCN2CCOCC2)C(c2ccccc2)(c2ccccc2)C1=O` (stereo not given) as the molecule, how does the cell count read?
The cell count was 7960 and 7680.

With `Cn1c(=O)c2c(ncn2CCO)n(C)c1=O` as the molecule, how does the cell count read?
Its cell count is 8860.

With `CN1CCCCC1CCN1c2ccccc2Sc2ccc(S(C)=O)cc21` (stereo not given) as the molecule, how does the cell count read?
Its cell count is 7930 and 7130 and 7860.

For `Nc1nc2c(ncn2CCC(CO)CO)c(=O)[nH]1`, which cell count is on record?
The cell count was 10200 and 9130 and 9970.

Which cell count does the source give for `CC(C)(C(=O)c1cccnc1)c1cccnc1` here?
The cell count was 10400 and 8590 and 12100.
